Screens from PubChem.
Platelet DG rel: inhibitors of platelet dense granule secretion, primary screen, cell-based, MLPCN, human platelets | human platelet-rich plasma, SFLLRN dense granule ATP release, luminescence | inhibition, %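 (compounds screened at 7.5 µM in platelet-rich plasma)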 | 0.22% of 300,000 active;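 active = mean replicate score, as percent of positive control, at or above 50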
SENP8 block-1: human SENP8 protease inhibitors, primary screen, biochemical, fluorescence, Nedd8 protein substrate, uHTS | Sentrin-specific protease 8 (Homo sapiens), Q96LD8 | recombinant SENP8 | inhibition, % at 20 µM | 0.64% of 360,000 active; in the data active = inhibition mostly above about 40%, no sharp cut-off; inactive = mostly below about 27%
SENP6 block: SENP6 protease inhibitors, primary screen, biochemical, luminescence, uHTS; Sentrin-specific protease 6 (Homo sapiens), Q9GZR1; Recombinant SENP6 catalytic domain, aminoluciferin luminescence; inhibition, % at 10 µM; 1.8% of 330,000 active; AID 2599, 2010;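 active = inhibition above about 50% at the single tested dose, limit read from the data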;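 note: plate controls were DMSO wells with enzyme for no effect and DMSO wells lacking enzyme for full effect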
SENP7 inh: SENP7 protease inhibitors, primary screen, biochemical, luminescence, uHTS. recombinant SENP7, Z-RLRGG-aminoluciferin luminescence, 40 min. inhibition, % at 5 µM. Sentrin-specific protease 7 (Homo sapiens), Q9BQF6. 1.5% of 330,000 active. AID 434973, 2010;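 active = inhibition above about 50% at the single test dose, limit read from the data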;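 note: plate controls were DMSO with enzyme for no effect and no enzyme buffer wells for full effect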
Target sequence (Q9BQF6 706-1050 limits assumed): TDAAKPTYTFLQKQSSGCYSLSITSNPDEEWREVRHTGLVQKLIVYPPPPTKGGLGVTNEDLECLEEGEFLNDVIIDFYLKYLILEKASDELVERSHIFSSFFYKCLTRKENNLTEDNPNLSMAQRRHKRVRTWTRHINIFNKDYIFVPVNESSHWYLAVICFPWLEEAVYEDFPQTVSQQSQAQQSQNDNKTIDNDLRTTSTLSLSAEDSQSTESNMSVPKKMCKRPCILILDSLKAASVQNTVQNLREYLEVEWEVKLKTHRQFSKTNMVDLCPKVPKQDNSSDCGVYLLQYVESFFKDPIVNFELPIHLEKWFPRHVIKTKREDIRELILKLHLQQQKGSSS
SENP8 block-2: SENP8 protease inhibitors, primary screen, biochemical, luminescence | AID 2540, 2010 | 1.2% of 330,000 active | inhibition, % at 10 µM | purified SENP8, Z-RLRGG-aminoluciferin cleavage; in the data active = inhibition above about 50%
* marks the source's active call; other numbers are inactive results; i = inactive; · = not tested or not shown. Rows were chosen to be rich in hits. Some 2.4% of all compounds tested hit in one or more screens of this group.

SMILES | Platelet DG rel | SENP8 block-1 | SENP6 block | SENP7 inh | SENP8 block-2
CC(=O)Oc1cc2cccc(OC(C)=O)c(=O)c2c(OC(C)=O)c1OC(C)=O | 4 | 44* | 17 | -5 | 1
NC(=O)N1CCN(C(=O)c2ccco2)CC1 | 51* | 16 | 9 | 7 | -4
COc1ccc(N2CCN(c3nc4c(c(=O)n(C)c(=O)n4C)n3Cc3ccccc3)CC2)cc1 | 50* | 31 | -19 | 2 | -4
O=C(Nc1ccc([N+](=O)[O-])cn1)c1ccc2c(c1)OCO2 | 3 | 9 | 24 | 67* | -14
CCOC(=O)c1c(C)oc2c1C(=O)c1ccccc1C2=O | 1 | 39 | 49 | 10 | 17
CCSC1=N/C(=C\C=C2/Oc3ccccc3N2CC)C(=O)S1 | 2 | 33 | -33 | -1 | -6
Cc1ccccc1CN1CCN(C(=O)CC(C)C)CC1 | 8 | 8 | 8 | 1 | 0
CCN(c1ccc(OC)cc1)S(=O)(=O)c1csc(C(=O)N2CCCC2)c1 | -3 | 9 | 3 | 2 | -9
CCc1ccc(OCC(=O)NNC(=O)c2ccc(NC(=O)C3CC3)cc2)cc1 | 8 | -10 | -9 | 0 | 6
Cc1ccccc1/C=C/c1nc2ccccc2c(=O)[nH]1 | 9 | -71 | 12 | 86* | 69*
O=C(COC(=O)CNS(=O)(=O)c1ccccc1)Nc1ncc(Cl)cc1Cl | · | 0 | -6 | 5 | 9
Cc1nc2ccccc2c2nc3ccccc3n12 | -7 | -273 | 1 | 10 | 0
O=c1c2c(nc3cc(-c4ccccc4Cl)[nH]n13)CCS2 | 3 | -282 | 85* | 37 | 77*
CN1/C(=C/C=C/c2n(C)c3cc([N+](=O)[O-])c([N+](=O)[O-])cc3[n+]2C)C(C)(C)c2ccccc21 | · | 60* | · | · | ·
CSc1ncccc1C(=O)Nc1nc2ccc(Oc3ccccc3)cc2s1 | 8 | -159 | 94* | 95* | 90*
CC(=O)N(/N=C1\Sc2ccccc2C1=O)c1ccccc1 | · | 74* | · | · | ·
COc1ccccc1-n1cc(-c2ccc(Cl)cc2)[nH]c1=O | 105* | 7 | 5 | 9 | -4
CC(C)C(=O)Nc1ncc2c(n1)CC(c1cccs1)CC2=O (configuration not stated) | 65* | -4 | -9 | 4 | -2
N/N=C(\Cc1cscn1)c1ccc(O)cc1O | 57* | 10 | 21 | -4 | -1
O=C(O)CSc1ccc(NC(=O)Nc2ccccc2F)cc1 | 28 | 15 | -5 | 98* | 95*
Nc1cccc(C2=Nc3cccc4cccc(c34)N2)c1 | 2 | 46* | · | · | ·
C[C@H]1CN([C@@H](C)CO)C(=O)CCCn2cc(nn2)CO[C@@H]1CN(C)C(=O)Nc1ccc2c(c1)OCCO2 | · | 10 | · | · | ·
O=C(Oc1ccc(Cl)c2ccccc12)N1CCCCC1 | 14 | 14 | 8 | -8 | -12
O=C1C(NS(=O)(=O)c2cccs2)=C(N2CCN(c3ccccc3)CC2)C(=O)c2ccccc21 | 0 | 69* | 9 | 11 | 5
CC(=O)c1cccc(NC(=O)C(C)OC(=O)CCc2nc3ccccc3c(=O)[nH]2)c1 (configuration not stated) | · | 17 | -9 | -5 | -9
SMILES | Platelet DG rel | SENP8 block-1 | SENP6 block | SENP7 inh | SENP8 block-2
N#Cc1ccc(Cl)cc1NC(=O)COC(=O)c1cccc(S(=O)(=O)N2CCOCC2)c1 | · | -10 | -19 | -16 | -17
C[C@H]1CN([C@@H](C)CO)C(=O)CCCn2nncc2CO[C@H]1CN(C)C(=O)C1CC1 | · | 0 | · | · | ·
O=S(=O)(c1ccccc1)C1(C2CC(c3ccccc3)=NO2)CC(O)C1 (configuration not stated) | -2 | 4 | -13 | -1 | -2
O=C(CC(Nc1ccccc1)C(=O)O)c1ccccc1 (configuration not stated) | 8 | -32 | 79* | 10 | 54*
CCOC(=O)c1c(C)oc(NC(=O)CCl)c1C(=O)OCC | -10 | -3 | -34 | 1 | -12
COC(CNC(=O)c1cccnc1)OC | -1 | 1 | 0 | 2 | 0
CC1CC(=O)NN=C1c1ccc(NCCO)c([N+](=O)[O-])c1 (configuration not stated) | 89* | 25 | -9 | -6 | 1
O=C(Nc1ccon1)c1ccc(Cl)s1 | 1 | 9 | -2 | 0 | 0
O=C(COC(=O)c1ccc([N+](=O)[O-])o1)NC1CCCC1 | · | 40* | 13 | 4 | 5
COc1ccc(C(=O)Nc2ccc(C3(C#N)CCCC3)cc2)cc1 | 4 | 4 | -20 | -7 | -12
